High-throughput results from PubChem BioAssay.
ALOX15B inhib – inhibitors of human 15-lipoxygenase 2 (ALOX15B). purified 15hLO-2, xylenol orange hydroperoxide absorbance. actives 0.56% (n = 110,000). O15296. Potency, µM (series often up to 57.1 µM), for inactives: at the highest dose activity change, negative = inhibition, usual class: inhibitors; also: potency is read from the fitted curve at half-maximal effect; nearly all actives have a fitted effect of over 60% in size
Target sequence (O15296 whole entry, looked up): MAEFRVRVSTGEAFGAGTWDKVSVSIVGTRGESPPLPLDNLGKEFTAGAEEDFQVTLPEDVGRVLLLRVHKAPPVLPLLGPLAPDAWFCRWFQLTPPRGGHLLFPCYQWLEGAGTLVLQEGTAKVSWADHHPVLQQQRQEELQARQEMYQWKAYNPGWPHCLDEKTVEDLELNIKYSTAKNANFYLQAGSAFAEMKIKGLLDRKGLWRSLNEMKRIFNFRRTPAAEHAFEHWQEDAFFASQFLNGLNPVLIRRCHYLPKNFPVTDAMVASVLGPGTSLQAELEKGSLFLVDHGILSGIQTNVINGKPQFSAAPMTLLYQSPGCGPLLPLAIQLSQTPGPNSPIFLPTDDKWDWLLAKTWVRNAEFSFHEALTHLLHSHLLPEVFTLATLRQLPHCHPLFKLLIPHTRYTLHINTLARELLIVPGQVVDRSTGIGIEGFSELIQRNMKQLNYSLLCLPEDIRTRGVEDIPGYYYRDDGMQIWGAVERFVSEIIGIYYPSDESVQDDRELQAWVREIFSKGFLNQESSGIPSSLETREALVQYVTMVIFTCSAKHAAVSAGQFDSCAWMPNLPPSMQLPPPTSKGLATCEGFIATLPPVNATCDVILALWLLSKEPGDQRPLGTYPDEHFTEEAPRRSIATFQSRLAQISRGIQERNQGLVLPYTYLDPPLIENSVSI
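Enzyme 50 nM, AA 45 uM, 25 mM Hepes pH 7.5 + 0.01% Triton X-100; cpd preinc 15 min RT, rxn 90 min RT; stop/detect with 200 uM XO + 300 uM Fe(II) in 50 mM H2SO4, 30 min; A573/A405.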
IMPase Li inh – membrane-permeable IMPase blocker, potentiated with lithium; actives 0.35% (n = 210,000); Potency, µM (titrated, usually from 59.4 µM), for inactives: at the top dose activity, negative = IMPase inhibition, usual class: inhibitors; CHO-M1 cells, IP1 TR-FRET (IP-One), carbachol + lithium; AID 1457;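 also: IP1 builds up when IMPase is blocked and the TR-FRET signal falls; potency is read from the fitted curve at half-maximal effect; plate controls were basal vehicle for no effect and high inhibitor control for full effect; nearly all actives have a fitted effect of over 50% in size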
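CHO cells stably expressing M1 receptor (2000/well, cultured 16–30 h) treated 30 min at 37C with compound plus low lithium. Cytosolic IP1 by TR-FRET (665/620 ratio and 620 channel) after 10 min lysis; AC50 by Hill fit.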
12-hLO inh – blocks human 12-lipoxygenase activity | P18054 | purified 12-hLO, xylenol orange hydroperoxide absorbance | Potency, µM (highest dose often 57.1 µM), for the others: at the highest dose activity change, negative = inhibition, actives largely listed as inhibitors | actives 0.12% (n = 150,000); also: potency is read from the fitted curve at half-maximal effect; nearly all actives have a fitted effect of over 55% in size
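150 nM 12hLO, 25 mM Hepes pH 7.0 + 0.01% Triton X-100; cpd preinc 15 min RT; 40 uM arachidonic acid, 30 min RT; Fe-XO 30 min; A573/A405 ratio as read-out.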
IMPase inh – IMPase inhibition in cells; P97697; CHO-M1 cells, IP1 accumulation, HTRF TR-FRET ratio; inhibition (IP1 accumulation), % at 46.1 µM; 120,000 tested, under 10 active; AID 901; active = well fitted curve in the direction sought with a large enough effect in the signal ratio, not every such curve was filed as active; inconclusive = small, poorly fitted or top-dose-only effect, or a change in a side signal; inactive = no such curve, though single readings can be large or run the other way; the % refers to the signal ratio;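 also: cells stimulated with carbachol in lithium chloride buffer; plate controls were DMSO basal wells for no effect and reference inhibitor wells for full effect; higher means more IMPase inhibition seen as more IP1 and lower FRET ratio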
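CHO-M1, 2000 cells/well, cultured 16–30 h; cpd up to 46 uM; carbachol (50 uM solution, stimulation buffer w/ 50 mM LiCl, pH 7.4), 30 min 37C; IP-One TR-FRET, 10 min RT; Ex 320/Em 665, 620; Hill-fit AC50.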
PNC inhibitor – inhibitors of perinucleolar compartment assembly; PC3M PTB-GFP, PNC prevalence imaging, 16 h; hits give low values; activity change (PNC), negative = inhibition, % at 10 µM; actives 3.1% (n = 140,000); AID 2417;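 active = readout at or below -70, meaning at least 70% loss of cells showing the perinucleolar compartment, a nuclear body marking cancer cells; inconclusive = readout between -30 and a set limit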;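 also: plate controls were DMSO wells for no effect and camptothecin positive control wells for full effect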
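PC3M cells stably expressing PTB-GFP, 750–1000 cells/well, treated 16 h at 37 °C with compound (23 nl of library stock), in duplicate. After paraformaldehyde fixation and Hoechst stain, imaged at 20x; PNC prevalence scored by image analysis.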
Numbers without * were called inactive; ? = inconclusive; nt = no result shown; [ ] = dose if it differs, or a comment. Many of the other results were omitted from the sample, so hits are more common in it than they were. Unless noted, calls follow the shape of the dose curve; as a rule, active = well fitted curve in the direction sought with a large enough effect; inconclusive = small, poorly fitted or top-dose-only effect, or another doubt; inactive = no such curve, though single readings can be large; an effect the other way counts as inactive or inconclusive. Unless noted, % is scaled to controls: 0 for no effect and ±100 for the full control effect.

SMILES	ALOX15B inhib	IMPase Li inh	12-hLO inh	IMPase inh	PNC inhibitor
Cc1cc2nnn(-c3nnc(-c4ccccc4)c4ccccc34)c2cc1C	9%	10%[38.3 µM]	4%	-3	-109*
CC(C)(C)c1ccc(OCC(=O)Nc2c(C(=O)c3ccc(F)cc3)oc3ccccc23)cc1	nt	nt	nt	3	nt
COc1ccc2c(c1OC)C(=O)OC2Nn1cncn1 (stereo not given)	-1%	6%[38.3 µM]	4%	3	-94*
CC1=C(/C=C\C(=O)O)C(C)(C)CCC1	-3%[11.4 µM]	0%	1%[11.4 µM]	nt	nt
Cc1cccc(OCCCCCn2ccnc2)c1	39%	1%[38.3 µM]	-2%	-6	?
Cc1cccc(CNc2cc(-c3cccc(C#N)c3)ncn2)c1	5%	20%	-3%	nt	nt
O=C(O)c1cc(S(=O)(=O)Nc2cccc(Cl)c2)ccc1O	nt	nt	0%	nt	nt
Cc1ccc(C(=O)c2cc([N+](=O)[O-])ccc2N2CC(C)OC(C)C2)cc1 (stereo not given)	nt	13%	-1%	-11	-18
CC1CCc2c(nc3ncnn3c2N2CCN(c3ccccc3)CC2)C1 (stereo not given)	2%	-7%[38.3 µM]	-2%	?	-5
CC1CCCCN1S(=O)(=O)c1ccc(S(=O)(=O)N2CCN(c3ccc(F)cc3)CC2)cc1 (stereo not given)	-14%	-11%[38.3 µM]	-4%	-4	-114*
CCOC(=O)C1=C(Cc2ccc(Cl)cc2)C(=O)c2ccccc2C1=O	10µM*	28%[38.3 µM]	?	-4	51
CCOC(=O)c1cc(OC(=O)c2cc(OC)cc(OC)c2)n(-c2ccccc2)n1	nt	nt	nt	1	nt
N.N.N.N.N.N.N.N.N.N.N.N.N.N.O.O.[Cl-].[Cl-].[Cl-].[Cl-].[Cl-].[Cl-].[Ru].[Ru].[Ru]	nt	10%	nt	nt	nt
CC(=O)Nc1ccc(NC(=O)c2ccccc2Sc2ccc([N+](=O)[O-])cc2Cl)cc1	nt	3%	-3%	-7	-80*
COc1ccc(CCNc2oc(-c3cccc4ccccc34)nc2P(=O)(OC)OC)cc1OC	nt	?	-2%	-1	-2
CCc1c(C)nc2ccc(Br)cc2c1Cl	2%	11µM*	0%	-13	36
CC1CCCC(NC(=S)NC(=O)c2cncc(Br)c2)C1C (stereo not given)	nt	7%	5%	nt	0
Cc1ccc2nc(/C(C#N)=C\c3ccc(N4CCOCC4)o3)[nH]c2c1	nt	25%	-29%	2	17
C/C(=N/NS(=O)(=O)c1ccc(C)cc1)P(=O)(O)O	-7%[11.4 µM]	-12%	2%[11.4 µM]	nt	nt
Cc1cccc(-c2nc3ccccc3c(=O)n2NC(=O)/C=C/c2ccc([N+](=O)[O-])cc2)c1	nt	-12%	-3%	1	-23
Cc1cccn2c(/C=N/OCc3ccc(F)cc3)c(-c3ccc(Cl)cc3)nc12	3%	11%[38.3 µM]	2%	4	-109*
CC(C)OC(=O)c1cccc(-c2ccc(C=O)o2)c1	nt	-16%	-3%	nt	-108*
CCOC(=O)CCCCNCc1ccccc1	nt	-1%	9%	-7	-100*
CCCCC(=O)Nc1nc(C)c(C(C)=O)s1	4%	6%[38.3 µM]	1%	8	32
c1ccc(-c2nc(-c3cccc4ccccc34)c(Nc3ccc4ccccc4c3)o2)cc1	nt	13%	-1%	nt	nt
SMILES	ALOX15B inhib	IMPase Li inh	12-hLO inh	IMPase inh	PNC inhibitor
COCCn1c(-c2ccc(OC)cc2)nc2ccccc21	-1%	14%[38.3 µM]	-6%	6	37
COc1cccc(C2c3c(oc4ccc(Cl)cc4c3=O)C(=O)N2c2cc(C)on2)c1OC (stereo not given)	-4%	4%[38.3 µM]	0%	-6	-136*
Cc1ccc(S(=O)(=O)N2CCC(=O)N(CCOCc3cccc(C(F)(F)F)c3)CC2)cc1	nt	2%	-3%	nt	-81*
NC(N)=NC(N)=Nc1ccccc1 (tested in a mixture with another compound)	-11%[11.4 µM]	0%	-2%[11.4 µM]	nt	nt
COc1ccccc1N1CCN(CC(O)COc2ccc(Cl)c(C)c2)CC1 (stereo not given)	nt	nt	nt	6	nt
CCOCC(=O)Nc1nc2ccc(S(C)(=O)=O)cc2s1	-4%	23%[38.3 µM]	3%	10	-6
O=C(COc1ccc2ccccc2c1)NCCNC(=O)COc1ccc2ccccc2c1	7%	13µM*	-1%	?	15
O=C(c1cnccn1)N1CCC2(CCCN(c3ccc(-c4ccccc4)cc3)C2)CC1	9%	18%	-22%	nt	nt
Cc1cc(C(=O)Cn2nnc3ccccc3c2=O)c(C)n1-c1ccccc1F	2%	21%[38.3 µM]	-1%	-2	-87*
N#Cc1cccc(NC(=O)CSc2ccc3c4c(cccc24)C(=O)c2ccccc2-3)c1	13µM*	?	-2%	-21	?
CCCCCCCCCCCCOCCOCCOCCOCCO	17%[0.0915 µM]	4%	2%[0.00818 µM]	nt	nt
CC1(C)CC(=O)C(C=Nc2ccc(O)cc2)=C(O)C1	0%	-10%[38.3 µM]	1%	2	-27
Cc1ccc2nc(SCC(=O)Nc3cc(C(F)(F)F)ccc3N3CCOCC3)[nH]c2c1	14%	20%[38.3 µM]	-9%	-9	-104*
Cc1cc(F)ccc1NCc1ccccc1-c1nnc(-c2ccccc2Cl)o1	nt	nt	nt	1	nt
CN(C)S(=O)(=O)c1cccc(NC(=O)COC(=O)c2cccc(S(=O)(=O)N3CCc4ccccc4C3)c2)c1	nt	2%	-3%	nt	-85*
O=C(CSc1ccc2c(c1)OCCO2)NC(=O)NC1CCCC1	-4%	7%[38.3 µM]	5%	7	-117*
COc1ccc(Cn2c(SCc3cc(C)ccc3C)nc3cc(OC)c(OC)cc3c2=N)cc1	24%	23%[38.3 µM]	-3%	5	-114*
CC1CCCN(c2ccc([N+](=O)[O-])cc2C(=O)c2ccccc2)C1 (stereo not given)	nt	10%	-4%	nt	-100*
CC(=O)C1(C)CC2(CC(C)(C)OC2=O)C(=O)O1 (stereo not given)	nt	-2%	nt	nt	nt
COc1ccc2[nH]c(=O)c(C(c3nnnn3C(C)(C)C)N(Cc3ccco3)CC3CCCO3)cc2c1 (stereo not given)	-5%	16µM*	-8%	2	-1
C=CCN=c1scc(-c2ccccc2)n1/N=C/c1ccccn1	nt	7%	-1%	16	-106*
O=[N+]([O-])c1ccc(N/N=C/c2ccc[nH]2)cc1	nt	-8%	6.3µM*	nt	-97*
CCOC(=O)c1cc(NC(=O)COC)ccc1O	nt	5%	nt	nt	nt
O=C1CCC/C1=C/Nc1ccc(Cl)cc1	nt	4%	nt	nt	nt
COc1ccc2c(c1)C(=O)[C@H](OC(=O)N[C@H](C)C1CCCCC1)[C@@H](c1ccc(OC)c(Br)c1)O2	nt	8%	nt	nt	nt
SMILES	ALOX15B inhib	IMPase Li inh	12-hLO inh	IMPase inh	PNC inhibitor
CCN(CC)CC(=O)N1c2ccccc2Sc2ccc(Cl)cc21	nt	24%	10%	13	-100*
COc1ccccc1Nc1ncccc1C(=O)O	-4%	-2%[38.3 µM]	9%	7	-100*
CN(C)S(=O)(=O)n1cnc(-c2ccccc2)c1-c1ccccc1	4%	25%[38.3 µM]	-3%	2	-117*
CC(NC(=O)CCSCCC(=O)NC(C)c1ccccc1)c1ccccc1 (stereo not given)	nt	-2%	2%	nt	?
CC(NC(=O)C1CCCCC1)C(=O)NC1=NCCS1 (stereo not given)	-2%	13%[38.3 µM]	5%	1	-112*
O=c1ccc(Oc2nc(N3CCCCC3)nc(N3CCCCC3)n2)n[nH]1	-2%	-2%[38.3 µM]	-4%	3	-100*
COc1ccccc1OCC(=O)Nc1ccc(S(=O)(=O)Nc2cc(C)nc(C)n2)cc1	-1%	29%[38.3 µM]	0%	-12	55
